Results filed as inconclusive are left out. Activity calls are given as the source filed them. Unless noted, calls come from the whole dose curve.
Key:
[1] = qHTS assay to identify small molecule agonists of the vitamin D receptor (VDR) signaling pathway - cell viability counter screen (AID 743224; active = well fitted curve in the direction sought with a large enough effect in the repeat runs; an effect the other way counts as inactive or inconclusive; note: series mostly up to about 63 µM; % is set by controls: 0 for no effect and ±100 for the full control effect; nearly all actives have a fitted effect of over 50% in size)
How it was run: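 Here cell health was gauged by luminescent ATP detection (CellTiter-Glo, 30 min RT) in VDR-bla cells that had been incubated with test compounds for 16 h at 37C and 5% CO2.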

[2] = qHTS assay to identify small molecule antagonists of the vitamin D receptor (VDR) signaling pathway - cell viability counter screen (AID 743225; active = well fitted curve in the direction sought with a large enough effect in the repeat runs; an effect the other way counts as inactive or inconclusive; note: % is set by controls: 0 for no effect and ±100 for the full control effect; nearly all actives have a fitted effect of over 50% in size)
How it was run: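 Luminescent cell viability (CellTiter-Glo) in VDR-bla HEK 293T cells after 16 h compound exposure at 37C in the presence of 3 nM final 1-alpha,25-dihydroxy vitamin D3.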

[3] = qHTS assay to identify small molecule agonists of the NFkB signaling pathway (AID 1159509; active = well fitted curve in the direction sought with a large enough effect in the signal ratio in the repeat runs, not every such curve was filed as active; the % refers to the signal ratio; note: series mostly up to about 61 µM; % is set by controls: 0 for no effect and ±100 for the full control effect)
How it was run: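 ME-180 NFkB-bla, 2,000 cells/well, overnight plating; cpd pinned in DMSO, 5 h 37 C; B/G FRET substrate 1.5 h RT; ex 405, em 460/530 nm.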

[4] = qHTS assay to identify small molecule agonists of the NFkB signaling pathway - cell viability counter screen (AID 1159515); note: series mostly up to about 61 µM; % is set by controls: 0 for no effect and ±100 for the full control effect; nearly all actives have a fitted effect of over 55% in size
How it was run: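 5 hr compound treatment of NFkB-bla ME-180 cells (2,000/well, seeded overnight beforehand), followed by reporter substrate for 1.5 hr. CellTiter-Glo added afterward; luminescence after 30 min RT.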

[5] = qHTS assay to identify small molecule agonists of the endoplasmic reticulum stress response signaling pathway (AID 1159516; active = well fitted activation curve with a large enough effect in the signal ratio in the repeat runs, not every such curve was filed as active; the % refers to the signal ratio; note: % is set by controls: 0 for no effect and ±100 for the full control effect)
How it was run: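 Reporter HeLa cells (ESRE-beta-lactamase) underwent 5 hr compound incubation at 37 C and 5% CO2 in quantitative HTS format. Detection followed 2 hr of FRET substrate loading at room temperature.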

[6] = qHTS assay to identify small molecule agonists of the endoplasmic reticulum stress response signaling pathway - cell viability counter screen (AID 1159517);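 note: HeLa cells carrying an ER stress response element beta-lactamase reporter; series mostly up to about 61 µM; % is set by controls: 0 for no effect and ±100 for the full control effect; nearly all actives have a fitted effect of over 50% in size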
How it was run: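 ESRE-bla HeLa cells, 1,500 per well, seeded overnight then treated with compounds for 5 hr at 37 C. After the beta-lactamase read, viability in the same wells is measured by CellTiter-Glo luminescence after 30 min at room temperature.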

[7] = qHTS assay to identify small molecule antagonists of the retinoid-related orphan receptor gamma (ROR-gamma) signaling pathway - cell viability counter screen (AID 1159520; active = well fitted curve in the direction sought with a large enough effect in the repeat runs; an effect the other way counts as inactive or inconclusive; note: % is set by controls: 0 for no effect and ±100 for the full control effect; nearly all actives have a fitted effect of over 50% in size)
How it was run: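 Tet-on ROR gamma CHO cells were given compounds for 2 hr, then doxycycline hyclate at 1 uM final, and incubated 16 hr at 37 C. Viability was measured as ATP content by CellTiter-Glo luminescence.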

[8] = target: Nuclear receptor ROR-gamma (Homo sapiens) (UniProt P51449); experiment: qHTS assay to identify small molecule antagonists of the retinoid-related orphan receptor gamma (ROR-gamma) signaling pathway (AID 1159521; active = well fitted curve in the direction sought with a large enough effect in the repeat runs; an effect the other way counts as inactive or inconclusive)
How it was run: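 CHO cells expressing RORγ under a TET-on promoter, luciferase under RORE control. Dox 1 uM final, 16 h; compounds added 2 h prior. Luminescence decrease measured.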

[9] = qHTS assay to identify small molecule agonists of the AP-1 signaling pathway - cell viability counter screen (AID 1159525); note: nearly all actives have a fitted effect of over 55% in size
How it was run: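 AP-1-bla ME-180 cells in Opti-MEM with 0.5% dialyzed FBS, compound exposure 5 h at 37 C in 15-point titration. Viability read in the same wells as ATP content by CellTiter-Glo luminescence, normalised to tetra-n-octylammonium bromide and DMSO controls.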

[10] = qHTS assay to identify small molecule agonists of the AP-1 signaling pathway (AID 1159526); note: % is set by controls: 0 for no effect and ±100 for the full control effect

N=C(N)c1ccc(OCCCOc2ccc(C(=N)N)cc2)cc1
inactive: Potency [1] | Potency [2] | outcome [3] | outcome [4] | outcome [5] | outcome [6] | outcome [7] | Potency [8] | Potency [9] | outcome [10]

O=C1NC(=O)[C@@]2(CCOc3ccc(F)cc32)N1
inactive: Potency [1] | Potency [2] | outcome [3] | outcome [4] | outcome [5] | outcome [6] | outcome [7] | Potency [8] | Potency [9] | outcome [10]

CC(C)(CC(=O)O)C(=O)O
inactive: Potency [1] | Potency [2] | outcome [3] | outcome [4] | outcome [5] | outcome [6] | outcome [7] | Potency [8] | Potency [9] | outcome [10]

CC(NC(CCc1ccccc1)C(=O)O)C(=O)N1C(=O)N(C)CC1C(=O)O (stereo not drawn)
inactive: Potency [1] | Potency [2] | outcome [3] | outcome [4] | outcome [5] | outcome [6] | outcome [7] | Potency [8] | Potency [9] | outcome [10]

N[C@H](C(=O)O)c1ccc(O)cc1
inactive: Potency [1] | Potency [2] | outcome [3] | outcome [4] | outcome [5] | outcome [6] | activity, negative = cytotoxicity [7] 3.98% [at 19 µM] | Potency [8] | viability change, negative = cytotoxic [9] 10.2% [at 15.8 µM] | outcome [10]

O=Cc1cccc([N+](=O)[O-])c1
inactive: Potency [1] | Potency [2] | outcome [3] | outcome [4] | outcome [5] | outcome [6] | outcome [7] | Potency [8] | Potency [9] | outcome [10]

COC(=O)CC(C)=O
inactive: Potency [1] | Potency [2] | outcome [3] | outcome [4] | outcome [5] | outcome [6] | outcome [7] | Potency [8] | Potency [9] | outcome [10]

c1ccc([C@H]2CN3CCSC3=N2)cc1
inactive: Potency [1] | Potency [2] | outcome [3] | outcome [4] | outcome [5] | outcome [6] | outcome [7] | Potency [8] | Potency [9] | outcome [10]

CC(=O)c1ccccc1O
inactive: Potency [1] | Potency [2] | outcome [3] | outcome [4] | outcome [5] | outcome [6] | outcome [7] | Potency [8] | Potency [9] | outcome [10]

CCOC(=O)C(=O)OCC
inactive: Potency [1] | Potency [2] | outcome [3] | outcome [4] | outcome [5] | outcome [6] | outcome [7] | Potency [8] | Potency [9] | outcome [10]

N[C@H]1CN(c2c(F)cc3c(=O)c(C(=O)O)cn(C4C[C@H]4F)c3c2Cl)CC12CC2 (stereo partly drawn)
inactive: Potency [1] | Potency [2] | outcome [3] | outcome [4] | outcome [5] | outcome [6] | outcome [7] | Potency [8] | Potency [9] | outcome [10]

Cc1ccc(C#N)cc1
inactive: Potency [1] | Potency [2] | outcome [3] | outcome [4] | outcome [5] | outcome [6] | outcome [7] | Potency [8] | Potency [9] | outcome [10]

CO[C@]12C[C@@H](COC(=O)c3cncc(Br)c3)CN(C)[C@@H]1Cc1cn(C)c3cccc2c13
inactive: Potency [1] | Potency [2] | outcome [3] | outcome [4] | outcome [5] | outcome [6] | outcome [7] | Potency [8] | Potency [9] | outcome [10]

CCOC(=O)CCC(C)=O
inactive: Potency [1] | Potency [2] | outcome [3] | outcome [4] | outcome [5] | outcome [6] | outcome [7] | Potency [8] | Potency [9] | outcome [10]

NS(=O)(=O)c1cc(C(=O)O)cc(N2CCCC2)c1Oc1ccccc1
inactive: Potency [1] | Potency [2] | outcome [3] | outcome [4] | outcome [5] | outcome [6] | outcome [7] | Potency [8] | Potency [9] | outcome [10]

CCN(CC)CCNC(=O)c1cc(S(C)(=O)=O)ccc1OC
inactive: Potency [1] | Potency [2] | outcome [3] | outcome [4] | outcome [5] | outcome [6] | outcome [7] | Potency [8] | Potency [9] | outcome [10]

CC(=O)CC(C)(C)C1CCCCC1
inactive: Potency [1] | Potency [2] | outcome [3] | outcome [4] | outcome [5] | outcome [6] | outcome [7] | Potency [8] | Potency [9] | outcome [10]

Cn1cc(S(C)=O)c(=O)c2ccc(F)cc21 (stereo not drawn)
inactive: Potency [1] | Potency [2] | outcome [3] | outcome [4] | outcome [5] | outcome [6] | outcome [7] | Potency [8] | Potency [9] | outcome [10]

FC(F)OC(Cl)C(F)(F)F (stereo not drawn)
inactive: Potency [1] | Potency [2] | outcome [3] | outcome [4] | outcome [5] | outcome [6] | outcome [7] | Potency [8] | Potency [9] | outcome [10]

Nc1cc(=O)[nH]c(N)n1
inactive: Potency [1] | Potency [2] | outcome [3] | outcome [4] | outcome [5] | outcome [6] | outcome [7] | Potency [8] | Potency [9] | outcome [10]

N[C@@H](C(=O)N[C@@H]1C(=O)N2C(C(=O)O)=C(Cl)CS[C@H]12)c1ccccc1
inactive: activity change, negative = cytotoxicity [1] 12.3% [at 13.2 µM] | viability change, negative = cytotoxic [2] -2.62% [at 6.95 µM] | activation [3] -0.195% [at 6.95 µM] | activity, negative = cytotoxic [4] 6.68% [at 6.95 µM] | activation [5] 4.99% [at 6.95 µM] | activity change, negative = cytotoxicity [6] 11.8% [at 6.95 µM] | activity, negative = cytotoxicity [7] 0.217% [at 8.39 µM] | activity change, negative = inhibition [8] 46.6% [at 8.39 µM] | viability change, negative = cytotoxic [9] 3.61% [at 6.97 µM] | activation [10] 0.719% [at 6.97 µM]

COc1ccc2c(c1)CCCC2=O
inactive: Potency [1] | Potency [2] | outcome [3] | outcome [4] | outcome [5] | outcome [6] | outcome [7] | Potency [8] | Potency [9] | outcome [10]

CCN(CC)CCOCCOC(=O)C1(c2ccccc2)CCCC1
inactive: Potency [1] | outcome [3] | outcome [4] | outcome [5] | outcome [6] | Potency [8] | Potency [9] | outcome [10]

CCCc1cc(C(N)=S)ccn1
inactive: Potency [1] | Potency [2] | outcome [3] | outcome [4] | outcome [5] | outcome [6] | outcome [7] | Potency [8] | Potency [9] | outcome [10]

From PubChem BioAssay (Tox21)
